Laboratory results published in PubChem BioAssay (Tox21).
Values joined by “and” are separate entries in the source; they are usually repeats but may differ in a detail not shown here. Equal values may be shown once. Records with an inconclusive call do not appear. Where a call stands in place of a potency, no number is given. Where a structure was tested more than once in an assay, its records may differ in their call. Active and inactive are the calls of the source. Unless noted, calls come from the whole dose curve; as a rule, active = well fitted curve in the direction sought with a large enough effect in the repeat runs; inconclusive = weak or mixed curves; inactive = no such curve, though single readings can be large; an effect the other way counts as inactive or inconclusive.

What was measured:
[1] = qHTS assay for small molecules that induce genotoxicity in human embryonic kidney cells expressing luciferase-tagged ATAD5 - cell viability (AID 651634; calls by dose curve; note: nearly all actives have a fitted effect of over 25% in size)
Procedure, shortened: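 Seeding of 2,000 HEK293T ATAD5-luciferase cells per well preceded pin-tool compound transfer. Plates sat 15.5 hr at 37C under 5% CO2, then fluorescence was read after 30 min with CellTiter-Fluor.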

[2] = qHTS assay to test for compound auto fluorescence at 590 nm (red) in HepG2 cells (AID 720674)
Procedure, shortened: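 Seeding: 2,000 HepG2 cells/well, MEM/10% FBS, overnight 37 C. Dosing: compound vs DMSO. Incubation: 1 hr, 37 C, 5% CO2. Read: fluorescence 540 ex/590 em, Rose Bengal sodium as red reference.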

[3] = qHTS assay to test for compound auto fluorescence at 535 nm (green) in HepG2 cells (AID 720675)
[4] = qHTS assay to test for compound auto fluorescence at 460 nm (blue) in HEK293 cells (AID 720678)
Procedure, shortened: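 Blue-channel (Ex/Em 405/460 nm) intensity measured in HEK293 cultures after overnight compound exposure at 37C; signal expressed relative to triamterene. Cells plated 2,000 per well in 10% dialyzed FBS medium and allowed 4-5 hr to attach.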

[5] = qHTS assay to test for compound auto fluorescence at 590 nm (red) in HEK293 cells (AID 720679)
Procedure, shortened: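 Red-channel autofluorescence (Ex/Em 540/590 nm; Rose Bengal sodium reference) was measured after overnight 37C, 5% CO2 exposure of attached HEK293 cells, 2,000 per well in medium with 10% dialyzed FBS.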

[6] = qHTS assay to test for compound auto fluorescence at 535 nm (green) in HEK293 cells (AID 720680)
[7] = qHTS assay to test for compound auto fluorescence at 460 nm (blue) in HEK293 cell free culture (AID 720681); note: potency is the fitted concentration of half-maximal effect
Procedure, shortened: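 Compounds were added to cell-free DMEM with 10% FBS and fluorescence read directly. The blue channel used 405 nm excitation and 460 nm emission, with triamterene as the reference fluorophore.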

[8] = qHTS assay to test for compound auto fluorescence at 535 nm (green) in HEK293 cell free culture (AID 720682)
Procedure, shortened: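 Intrinsic compound fluorescence is measured in culture medium containing 10% FBS, with excitation at 485 nm and detection at 535 nm, referenced to fluorescein.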

[9] = qHTS assay to test for compound auto fluorescence at 590 nm (red) in HEK293 cell free culture (AID 720683)
Procedure, shortened: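 Cell-free wells of DMEM with 10% FBS received compound, and intrinsic fluorescence was read at excitation/emission 540/590 nm. Values expressed as equivalence to Rose Bengal sodium.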

[10] = qHTS assay to test for compound auto fluorescence at 590 nm (red) in HepG2 cell free culture (AID 720684)
Procedure, shortened: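 Compound was pinned into wells holding MEM with 10% FBS and no cells, and red fluorescence was read at Ex/Em 540/590 nm. Signal is expressed as auto fluorescence equivalency relative to Rose Bengal sodium.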

[11] = qHTS assay to test for compound auto fluorescence at 460 nm (blue) in HepG2 cell free culture (AID 720685); note: potency is the fitted concentration of half-maximal effect
Procedure, shortened: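 Compound (23 nL) or DMSO pinned into cell-free MEM with 10% FBS; blue fluorescence read at 405/460 nm excitation/emission, expressed as auto-fluorescence equivalency to triamterene.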

[12] = qHTS assay to test for compound auto fluorescence at 535 nm (green) in HepG2 cell free culture (AID 720686)
[13] = qHTS assay to test for compound auto fluorescence at 460 nm (blue) in HepG2 cells (AID 720687); note: potency is the fitted concentration of half-maximal effect
Procedure, shortened: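 HepG2 cells in MEM with 10% FBS, attached overnight at 37 C, were exposed to compound or DMSO for 1 hr at 37 C, 5% CO2. Blue fluorescence was read at 405/460 nm, with triamterene as reference fluorophore.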

[14] = qHTS assay for small molecules that induce genotoxicity in human embryonic kidney cells expressing luciferase-tagged ATAD5 (AID 651632); note: nearly all actives have a fitted effect of over 15% in size; note: potency is the fitted concentration of half-maximal effect
Procedure, shortened: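 Reporter cells (HEK293T) express luciferase-tagged ATAD5, a protein that accumulates after DNA damage. Treat 16 hr at 37C/5% CO2, add Amplite, wait 30 min at RT, and read luminescence.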

[15] = qHTS assay for small molecule agonists of the p53 signaling pathway - cell viability (AID 651633; calls by dose curve; note: nearly all actives have a fitted effect of over 30% in size; note: potency is the fitted concentration of half-maximal effect)
Procedure, shortened: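 p53RE-bla cells were treated with compound for 16 hours at 37 C. Cytotoxicity was then measured as CellTiter-Glo luminescence after 30 min at room temperature.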

[16] = target: Glucocorticoid receptor (Homo sapiens) (UniProt P04150); experiment: qHTS assay to identify small molecule agonists of the glucocorticoid receptor (GR) signaling pathway (AID 720691; active = well fitted activation curve with a large enough effect in the signal ratio in the repeat runs, not every such curve was filed as active; the % refers to the signal ratio)
Chain of Glucocorticoid receptor (Homo sapiens) (P04150 whole entry, looked up): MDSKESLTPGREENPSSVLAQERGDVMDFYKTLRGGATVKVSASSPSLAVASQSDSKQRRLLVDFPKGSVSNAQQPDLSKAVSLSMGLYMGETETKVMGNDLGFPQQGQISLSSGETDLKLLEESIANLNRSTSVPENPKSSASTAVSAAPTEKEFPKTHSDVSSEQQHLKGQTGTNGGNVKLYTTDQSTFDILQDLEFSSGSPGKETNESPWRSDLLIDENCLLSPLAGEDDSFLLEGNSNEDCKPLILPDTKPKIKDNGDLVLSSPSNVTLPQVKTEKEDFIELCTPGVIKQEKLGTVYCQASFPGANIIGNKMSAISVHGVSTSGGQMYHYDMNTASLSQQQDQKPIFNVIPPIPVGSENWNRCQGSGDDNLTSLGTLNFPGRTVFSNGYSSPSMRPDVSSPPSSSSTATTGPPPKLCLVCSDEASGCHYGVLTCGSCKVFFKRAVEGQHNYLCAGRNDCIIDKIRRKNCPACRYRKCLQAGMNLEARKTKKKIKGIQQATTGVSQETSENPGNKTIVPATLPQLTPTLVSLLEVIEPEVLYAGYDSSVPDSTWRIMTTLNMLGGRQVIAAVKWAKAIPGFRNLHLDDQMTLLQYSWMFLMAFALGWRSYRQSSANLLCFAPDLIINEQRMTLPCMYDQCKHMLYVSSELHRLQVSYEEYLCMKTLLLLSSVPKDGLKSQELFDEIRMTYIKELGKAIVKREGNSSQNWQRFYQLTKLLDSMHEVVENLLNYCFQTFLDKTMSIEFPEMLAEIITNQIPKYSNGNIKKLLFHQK
Procedure, shortened: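 Reporter read-out: fluorescence intensity following 2 h room-temperature LiveBLAzer B/G FRET substrate loading. Prior step: GR-bla HeLa cells held 4 h, then treated 18 h at 37 C.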

[17] = target: Glucocorticoid receptor (Homo sapiens) (UniProt P04150); experiment: qHTS assay to identify small molecule antagonists of the glucocorticoid receptor (GR) signaling pathway (AID 720692; active = well fitted inhibition curve with a large enough effect in the signal ratio in the repeat runs, not every such curve was filed as active; the % refers to the signal ratio; note: potency is the fitted concentration of half-maximal effect)
Procedure, shortened: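 Dexamethasone (5 nM final) stimulated a stably integrated GRE-beta-lactamase reporter in HeLa cells during 18 h co-incubation with compounds; signal was quantified as fluorescence intensity of B/G FRET substrate after 2 h.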

[18] = qHTS assay for small molecule disruptors of the mitochondrial membrane potential - cell viability (AID 720634; calls by dose curve; note: nearly all actives have a fitted effect of over 20% in size; note: potency is the fitted concentration of half-maximal effect)
Procedure, shortened: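 Measuring cytotoxicity alongside mitochondrial potential, the screen quantified ATP by luminescence in HepG2 cells after 1 hr compound incubation and a 30 min room-temperature CellTiter-Glo step.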

[19] = qHTS assay for small molecule agonists of the p53 signaling pathway (AID 651631; calls by dose curve; note: nearly all actives have a fitted effect of over 15% in size)
Procedure, shortened: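 Fluorescence intensity from cleaved LiveBLAzer B/G substrate (2 h, room temperature) served as the signal. Beforehand, HCT-116 reporter cells bearing p53 response elements were treated 16 h at 37 °C with DMSO-dissolved compounds.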

[20] = qHTS assay for small molecule disruptors of the mitochondrial membrane potential (AID 720635); note: potency is the fitted concentration of half-maximal effect
Procedure, shortened: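 HepG2 cells exposed to compound 1 hr at 37C, then Mito-MPS dye 30 min. Ratio read of aggregate (540/590 nm) versus monomer (490/535 nm) fluorescence.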
Tags give direction and shape of the fitted curve or compound fluorescence and quenching.

C=C[C@H]1CN2CC[C@H]1C[C@@H]2[C@@H](O)c1ccnc2ccc(OC)cc12
Potency [1]: inactive
Potency [2]: inactive
Potency [3]: inactive
outcome [4]: inactive
Potency [5]: inactive
Potency [6]: inactive
Potency [7]: inactive
Potency [8]: inactive
Potency [9]: inactive
Potency [10]: inactive
Potency [11]: inactive
Potency [12]: inactive
Potency [13]: inactive

Cc1cccc(Nc2ccccc2C(=O)O)c1C
Potency [14]: inactive
Potency [15]: inactive
Potency [1]: inactive
Potency [2]: inactive
Potency [3]: inactive
outcome [4]: inactive
Potency [6]: inactive
Potency [7]: inactive
Potency [8]: inactive
Potency [9]: inactive
Potency [10]: inactive
Potency [11]: inactive
Potency [12]: inactive
Potency [13]: inactive
Potency [16]: inactive
Potency [17]: inactive

Cc1ccc(N)c([N+](=O)[O-])c1
Potency [14]: inactive
Potency [15]: inactive
Potency [18]: inactive
Potency [2]: inactive
Potency [3]: inactive
outcome [4]: inactive
Potency [5]: inactive
Potency [6]: inactive
Potency [7]: inactive
Potency [8]: inactive
Potency [9]: inactive
Potency [10]: inactive
Potency [12]: inactive
Potency [13]: inactive
Potency [17]: inactive

COc1ccc(-c2coc3cc(O)cc(O)c3c2=O)cc1
Potency [14]: 1.38 µM (active) and 3.86 µM (active)
Potency [15]: inactive
Potency [1]: inactive
Potency [18]: 4.9 µM (active) and 13.7 µM (active)
Potency [2]: inactive
Potency [3]: inactive
outcome [4]: inactive
Potency [5]: inactive
Potency [6]: inactive
Potency [7]: inactive
Potency [8]: inactive
Potency [9]: inactive
Potency [10]: inactive
Potency [12]: inactive
Potency [13]: inactive

CC/C=C\C/C=C\C/C=C\CCCCCCCC(=O)O
Potency [15]: inactive
Potency [18]: inactive
Potency [2]: inactive
Potency [3]: inactive
outcome [4]: inactive
Potency [5]: inactive
Potency [6]: inactive
Potency [7]: inactive
Potency [8]: inactive
Potency [9]: inactive
Potency [10]: inactive
Potency [11]: inactive
Potency [12]: inactive
Potency [13]: inactive

Nc1ccc(O)c(N)c1
Potency [19]: inactive
Potency [15]: inactive
Potency [20]: 10.8 µM (active) and 4.86 µM (active)
Potency [2]: inactive
Potency [3]: inactive
outcome [4]: inactive
Potency [6]: inactive
Potency [7]: inactive
Potency [8]: inactive
Potency [9]: inactive
Potency [10]: inactive
Potency [11]: inactive
Potency [12]: inactive
Potency [13]: inactive
Potency [16]: inactive

CCCCCCOCCOCCO
Potency [15]: inactive
Potency [18]: inactive
Potency [20]: inactive
Potency [2]: inactive
Potency [3]: inactive
outcome [4]: inactive
Potency [5]: inactive
Potency [6]: inactive
Potency [7]: inactive
Potency [8]: inactive
Potency [9]: inactive
Potency [10]: inactive
Potency [11]: inactive
Potency [12]: inactive
Potency [13]: inactive
Potency [16]: inactive
Potency [17]: inactive

Cc1ccc(C(C)(C)C)c(O)c1
Potency [14]: inactive
Potency [15]: inactive
Potency [1]: inactive
Potency [2]: inactive
Potency [3]: inactive
outcome [4]: inactive
Potency [6]: inactive
Potency [7]: inactive
Potency [8]: inactive
Potency [9]: inactive
Potency [10]: inactive
Potency [11]: inactive
Potency [12]: inactive
Potency [13]: inactive

CCCCCCC(C)O (stereo unspecified)
Potency [14]: inactive
Potency [15]: inactive
Potency [1]: inactive
Potency [20]: inactive
Potency [2]: inactive
Potency [3]: inactive
outcome [4]: inactive
Potency [6]: inactive
Potency [7]: inactive
Potency [8]: inactive
Potency [9]: inactive
Potency [10]: inactive
Potency [11]: inactive
Potency [12]: inactive
Potency [13]: inactive
Potency [17]: inactive

OCCNCCO
Potency [14]: inactive
Potency [15]: 19.3 µM (active) and inactive
Potency [1]: inactive
Potency [18]: inactive
Potency [20]: inactive
Potency [2]: inactive
Potency [3]: inactive
outcome [4]: inactive
Potency [5]: inactive
Potency [6]: inactive
Potency [7]: inactive
Potency [8]: inactive
Potency [9]: inactive
Potency [10]: inactive
Potency [12]: inactive
Potency [13]: inactive
Potency [17]: inactive

CC1(C)C(C=C(Cl)Cl)C1C(=O)OCc1cccc(Oc2ccccc2)c1 (stereo unspecified)
Potency [14]: inactive
Potency [15]: inactive
Potency [1]: inactive
Potency [20]: 30.6 µM (active)
Potency [2]: inactive
Potency [3]: inactive
outcome [4]: inactive
Potency [5]: inactive
Potency [6]: inactive
Potency [7]: inactive
Potency [8]: inactive
Potency [9]: inactive
Potency [10]: inactive
Potency [11]: inactive
Potency [12]: inactive
Potency [13]: inactive
Potency [17]: inactive

NC[C@H](O)c1ccc(O)c(O)c1
Potency [14]: inactive
Potency [2]: inactive
Potency [3]: inactive
outcome [4]: inactive
Potency [6]: inactive
Potency [7]: inactive
Potency [8]: inactive
Potency [9]: inactive
Potency [10]: inactive
Potency [11]: inactive
Potency [12]: inactive
Potency [13]: inactive
Potency [17]: inactive

Oc1ccc(C(c2ccc(O)cc2)C(Cl)(Cl)Cl)cc1
Potency [15]: 68.3 µM (active)
Potency [20]: 6.09 µM (active) and 6.86 µM (active)
Potency [2]: inactive
Potency [3]: inactive
outcome [4]: inactive
Potency [6]: inactive
Potency [7]: inactive
Potency [8]: inactive
Potency [9]: inactive
Potency [10]: inactive
Potency [11]: inactive
Potency [12]: inactive
Potency [13]: inactive
Potency [17]: 21.9 µM (active)

Cc1ccc(/C(=C\CN2CCCC2)c2ccccn2)cc1
Potency [15]: inactive
Potency [18]: inactive
Potency [2]: inactive
Potency [3]: inactive
outcome [4]: inactive
Potency [5]: inactive
Potency [6]: inactive
Potency [7]: inactive
Potency [8]: inactive
Potency [9]: inactive
Potency [10]: inactive
Potency [11]: inactive
Potency [12]: inactive
Potency [13]: inactive

CCCN1C=CN(C)C1
Potency [14]: inactive
Potency [15]: inactive
Potency [1]: inactive
Potency [20]: inactive
Potency [2]: inactive
Potency [3]: inactive
outcome [4]: inactive
Potency [6]: inactive
Potency [7]: inactive
Potency [8]: inactive
Potency [9]: inactive
Potency [10]: inactive
Potency [11]: inactive
Potency [12]: inactive
Potency [13]: inactive

CN(Cc1cnc2nc(N)nc(N)c2n1)c1ccc(C(=O)N[C@@H](CCC(=O)O)C(=O)O)cc1
Potency [15]: 168 nM (active) and 48.6 nM (active)
Potency [2]: inactive
Potency [3]: inactive
Potency [6]: inactive
Potency [7]: 39.8 µM (active)
Potency [8]: inactive
Potency [9]: inactive
Potency [10]: inactive
Potency [11]: 35.5 µM [fluorescent] (active)
Potency [12]: inactive
Potency [13]: 35.5 µM [fluorescent] (active)
